# Source: PubChem BioAssay (NCATS)
# Inconclusive results are not listed. Unmarked numbers belong to inactive results. The source made the active and inactive calls. Calls follow the shape of the dose curve; as a rule, active = well fitted cell-killing curve with a large enough effect; inconclusive = small, poorly fitted or top-dose-only effect; inactive = flat fitted curve, though single readings scatter.
# Experiment: Cell Viability - LYMP2-010 (AID 981); also: nearly all actives have a fitted effect of over 55% in size
# Details: LYMP2-010 lymphoblastoid cell viability, qHTS; series mostly up to 92.2 µM; activity, negative = cytotoxicity: at the top concentration
# From the text: NIH Chemical Genomics Center [NCGC]
# NIH Molecular Libraries Screening Centers Network [MLSCN]
# National Institutes of Environmental Health Sciences [NIEHS]
# National Toxicology Program [NTP]
# We have developed a 1536-well cell-based assay for quantitative high throughput screening (qHTS) against a number of cell lines to determine in vitro cytotoxicity of small molecules. This particular assay uses a human lymphoblastoid cell line (LYMP2-010) purchased from Coriell Institute for Medical Research.
# NCGC Assay Protocol Summary:
# The CellTiter-Glo luminescent cell viability assay (Promega) is a homogeneous method to measure the number of viable cells in culture. The end point readout of this assay is based on quantitation of intracellular ATP, an indicator of metabolic activity, using the luciferase reaction. Luciferase catalyzes the oxidation of beetle Luciferin to oxyluciferin and light in the presence of ATP. The luminescent signal is proportional to amount of ATP present.
# Using the CellTiter-Glo luminescent cell viability assay, the amount of cellular ATP was measured in the lymphoblastoid cell line with complete culture medium following compound treatment for 24 hours. The assay was performed in opaque white Kalypsys 1536-well plates. In the screen, tetraoctylammonium bromide was used as positive control. Library compounds were measured for their ability to cause acute toxicity in the cell line, as reflected by a decrease in intracellular ATP levels, in a concentration-dependent manner. […] AC50 values were determined from concentration-response data modeled with the standard Hill equation.
# qHTS protocol for CellTiter Glo lymphoblastoid cellular assay
# [Step] [Parameter] [Value] [Description]
# 1. Reagent; 5 uL; 2500 lymphoblastoid cells/well
# 2. Time; 5 hr; 37 C incubation
# 4. Controls; 23 nL; Tetraoctylammonium bromide 6.4pM to 92 uM
# 5. Time; 24 hr; 37 C incubation
# 6. Reagent; 5 uL; CellTiter Glo reagent
# 7. Time; 30 min; Room Temperature
# 8. Detection; Luminescence; Viewlux plate reader
# Keywords: cell viability, cytotoxicity, lymphoblastoid cell line, luminescence, NTPHTS, NTPHTS_NCGC, NIEHS, DSSTox, MLSMR, MLSCN, NIH Roadmap, qHTS, NCGC
# % is scaled to controls: 0 for no effect and ±100 for the full control effect; potency is read from the fitted curve at half-maximal effect.
SMILES,"activity, negative = cytotoxicity",Potency
Oc1ccccc1,9.68%,
CC(=O)OC/C=C(C)/C=C/C=C(C)/C=C/C1=C(C)CCCC1(C)C,,50.1 µM (active)
C1=CC2C3C=CC(C3)C2C1 (stereo not given),-15.8%,
c1ccc2occc2c1,-12.3%,
Cc1cc(C(C)(C)C)c(O)c(C(C)(C)C)c1,-8.65%,
Cc1ccc(O)cc1,-7.98%,
CCCCC(CC)COC(=O)c1ccccc1C(=O)O (stereo not given),-19.8%,
O=C(Oc1ccccc1)c1ccccc1O,-8.39%,
O=C(c1ccccc1)c1ccccc1,-4.24%,
CC(C)(c1ccc(O)cc1)c1ccc(O)cc1,,inactive
Nc1cccc2c(N)cccc12,-23.3%,
CC(C)C(C)(C)C(C)(C)C(C)(C)S,-11.3%,
Brc1ccccc1-c1ccccc1,-17%,
Nc1c2ccccc2nc2ccccc12,,12.6 µM (active)
OCc1c[nH]c2ccccc12,-12.3%,
CC(C)(C)c1ccc(O)c(O)c1,,31.6 µM (active)
Nc1ccc(O)cc1,,25.1 µM (active)
O=C(NO)c1ccccc1,-12.8%,
CCCCCCCCCCCCCCCC[n+]1ccccc1,,15.8 µM (active)
COc1cc(C=O)ccc1O,-13.6%,
